Measurements: PubChem BioAssay (NCATS)
Results filed as inconclusive are left out. A number with no mark means an inactive call. The source made the active and inactive calls. Calls follow the shape of the dose curve; as a rule, active = well fitted inhibition curve with a large enough effect; inconclusive = small, poorly fitted or top-dose-only effect; inactive = flat fitted curve, though single readings scatter.

Key:
Test in all cases: Cytotoxic Profiling of Annotated Libraries Using Quantitative High-Throughput Screening (AID 1296008); also: nearly all actives have a fitted effect of over 60% in size
Settings in all cases: Five cell lines viability, CellTiter-Glo ATP luminescence, 48-72 h; max response: stronger effect = lower value
[1] = test system: CRL-7250
Method in brief: (§1)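 Compounds were pin-transferred onto cells and incubated 48 or 72 hr at 37 degree Celsius, 95% humidity. CellTiter-Glo was added, plates sat 10 min at room temperature, then ATP-coupled luminescence was imaged as the viability read-out.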

[2] = test system: HEK293
Method in brief: as §1

[3] = test system: HaCat
Method in brief: as §1
% is scaled to controls: 0 for no effect and ±100 for the full control effect; potency is read from the fitted curve at half-maximal effect.

Q: Which max response [1] does the source give for `O=C1Nc2nc(-c3c(O)cccc3OCC3CC3)cc([C@@H]3CCCNC3)c2CO1` here?
A: The max response was -29.4%.

Q: What about the Potency [2] of the same molecule?
A: Its Potency is 20.6 µM (active).

Q: `C=C1C(=O)O[C@@H]2[C@H]3C(C)=CC(=O)C3=C(C)CC[C@@H]12` was tested. Which Potency [1] did it give?
A: The Potency was 7.31 µM (active).

Q: What about the Potency [2] of the same molecule?
A: The Potency was 2.06 µM (active).

Q: `CC(C)n1cnc2c(-c3cnc(N)nc3)nc(N3CCOCC3)nc21` was tested. Which Potency [1] did it give?
A: Its Potency is 0.709 µM (active).

Q: What about the Potency [2] of the same molecule?
A: The Potency was 1.78 µM (active).

Q: What about the Potency [3] of the same molecule?
A: The Potency was 0.632 µM (active).

Q: For `C[C@@H]1O[C@@H](O[C@H]2[C@H](OC(=O)[C@]34CCC(C)(C)C[C@H]3C3=CCC5[C@@]6(C)C[C@H](O)[C@H](O[C@@H]7O[C@H](CO)[C@@H](O)[C@H](O)[C@H]7O)[C@](CO)(C(=O)O)C6CC[C@@]5(C)[C@]3(C)C[C@H]4O)OC[C@H](O)[C@@H]2O)[C@H](O)[C@H](O)[C@H]1O[C@@H]1OC[C@@H](O)[C@H](O[C@@H]2OC[C@](O)(CO)[C@H]2O)[C@H]1O` (some centres not stated), which Potency [1] is on record?
A: Its Potency is 1.38 µM (active).

Q: What about the Potency [2] of the same molecule?
A: Its Potency is 0.692 µM (active).

Q: For `CC(C)S(=O)(=O)NC[C@H](C)c1ccc(-c2ccc(CCNS(C)(=O)=O)cc2)cc1`, which Potency [1] is on record?
A: The Potency was 4.61 µM (active).

Q: What about the Potency [2] of the same molecule?
A: Its Potency is 5.8 µM (active).

Q: And the max response [3]?
A: Its max response is 2.78%.

Q: Which Potency [1] does the source give for `COC(=O)CC1OC(C)C2=C(O)c3c(O)cccc3C(=O)C23OC13` (configuration not stated) here?
A: The Potency was 4.04 µM (active).

Q: What about the Potency [2] of the same molecule?
A: Its Potency is 2.86 µM (active).

Q: With `N#Cc1ccc(Nc2nc(-c3ccc(O)cc3O)cs2)cc1C(F)(F)F` as the molecule, how does the Potency [1] read?
A: Its Potency is 5.8 µM (active).

Q: And the Potency [2]?
A: The Potency was 3.26 µM (active).

Q: And the Potency [3]?
A: The Potency was 7.31 µM (active).

Q: For `C=CC(=O)Nc1ccc2ncnc(Nc3cccc(Br)c3)c2c1`, which Potency [1] is on record?
A: Its Potency is 5.8 µM (active).

Q: And the Potency [2]?
A: The Potency was 20.6 µM (active).

Q: And the Potency [3]?
A: The Potency was 0.0461 µM (active).

Q: Which max response [1] does the source give for `CCCCNc1ncc(-c2ccc(CN3CCOCC3)cn2)c(NC2CCC(O)CC2)n1` (configuration not stated) here?
A: Its max response is -14.5%.

Q: What about the max response [2] of the same molecule?
A: Its max response is -11.5%.

Q: Which results are given for `CCn1c2ccccc2c2cc(Nc3ccnc(NCCCN4CCOCC4)n3)ccc21`?
A: Potency [1]: 18.4 µM (active); Potency [2]: 9.2 µM (active)

Q: Which max response [1] does the source give for `Cn1ncc(Cl)c1-c1cc(C(=O)N[C@H](CN)Cc2ccc(F)c(F)c2)sc1Cl` here?
A: The max response was -4.08%.

Q: What about the Potency [2] of the same molecule?
A: The Potency was 1.3 µM (active).

Q: How did the Potency [1] turn out when `COCC(=O)NC/C=C/c1ccc2ncnc(Nc3ccc(Oc4ccc(C)nc4)c(C)c3)c2c1` was run?
A: Its Potency is 9.2 µM (active).

Q: And the Potency [2]?
A: The Potency was 14.6 µM (active).

Q: How did the Potency [1] turn out when `CN1CCN(c2ccc(Nc3cc(-c4cccc(-n5ccc6cc(C7CC7)cc(F)c6c5=O)c4CO)cn(C)c3=O)nc2)CC1` was run?
A: Its Potency is 23.1 µM (active).

Q: And the Potency [2]?
A: Its Potency is 11.6 µM (active).

Q: What about the Potency [3] of the same molecule?
A: Its Potency is 18.4 µM (active).

Q: For `CCCCNc1ncc(C(=O)NCc2ccc(-n3ccnc3)cc2)c(NC2CCC(O)CC2)n1` (configuration not stated), which Potency [1] is on record?
A: The Potency was 13 µM (active).

Q: And the Potency [2]?
A: The Potency was 7.31 µM (active).

Q: What about the Potency [3] of the same molecule?
A: The Potency was 23.1 µM (active).

Q: For `COc1cc(CCC2=NN=C(NC(=O)c3ccc(N4C[C@@H](C)N[C@@H](C)C4)cc3)C2)cc(OC)c1`, which Potency [1] is on record?
A: The Potency was 10.3 µM (active).

Q: And the Potency [2]?
A: The Potency was 18.4 µM (active).

Q: What about the max response [3] of the same molecule?
A: Its max response is -66.4%.

Q: Which results are given for `CCC(C)CC(=O)OC1C(=O)C(CO)=CC(O)C1C(C)C` (configuration not stated)?
A: Potency [1]: 18.4 µM (active); Potency [2]: 8.2 µM (active)

Q: `Cn1ncc2cc(-c3cnc(N)c(Cl)c3N3CCC4(CCNC4=O)CC3)ccc21` was tested. Which outcome [1] did it give?
A: The outcome was “inactive”.

Q: Which Potency [1] does the source give for `O=C(NCCCc1ccccc1)c1cccc(-c2cc(O)c3ncccc3c2)c1` here?
A: The Potency was 5.17 µM (active).

Q: And the Potency [2]?
A: Its Potency is 20.6 µM (active).

Q: And the Potency [3]?
A: The Potency was 25.9 µM (active).

Q: Which results are given for `COc1ccc(-c2cc3onc(-c4ccncc4)c3c(=O)n2C)cc1`?
A: Potency [1]: 0.651 µM (active); Potency [2]: 1.3 µM (active); max response [3]: -2.33%

Q: What does the source list for `CC#CC(=O)Nc1ccc2ncnc(Nc3cccc(Br)c3)c2c1`?
A: Potency [1]: 6.51 µM (active); Potency [2]: 3.66 µM (active); Potency [3]: 0.0326 µM (active)

Q: `COc1cc(NC(=O)c2cccc(-n3cc(NC(=O)Nc4cccc(C)c4)cn3)c2)cc(OC)c1OC` was tested. Which outcome [1] did it give?
A: Its outcome is “inactive”.

Q: And the Potency [2]?
A: The Potency was 9.2 µM (active).

Q: And the max response [3]?
A: The max response was 3.54%.

Q: Which results are given for `Cc1csc2c(N[C@@H](C)CN3CCN(S(=O)(=O)c4ccc(Cl)c(Cl)c4)CC3)ncnc12`?
A: Potency [1]: 0.259 µM (active); Potency [2]: 0.366 µM (active); Potency [3]: 2.91 µM (active)

Q: What does the source list for `CC(O)C(C)n1ncn(-c2ccc(N3CCN(c4ccc(OCC5COC(Cn6cncn6)(c6ccc(Cl)cc6Cl)O5)cc4)CC3)cc2)c1=O` (configuration not stated)?
A: outcome [1]: inactive; Potency [2]: 16.4 µM (active); max response [3]: -3.2%

Q: Which max response [1] does the source give for `Nc1nc(NC2CC2)cc(-c2cccc(Cl)c2Cl)n1` here?
A: The max response was -27.4%.

Q: What about the Potency [2] of the same molecule?
A: Its Potency is 18.4 µM (active).

Q: Which max response [1] does the source give for `C[C@@H](N[C@H]1CCCC[C@@H]1NC(=O)c1ccc(Cl)cc1)c1cccc2ccccc12` here?
A: The max response was 0.829%.

Q: And the Potency [2]?
A: Its Potency is 20.6 µM (active).

Q: What about the max response [3] of the same molecule?
A: Its max response is -13%.

Q: How did the Potency [1] turn out when `OC1C=C2C3CN(Cc4cc5c(cc43)OCO5)C2CC1O` (configuration not stated) was run?
A: The Potency was 8.2 µM (active).

Q: What about the Potency [2] of the same molecule?
A: Its Potency is 6.51 µM (active).

Q: Which results are given for `C=C1C(=O)OC2/C=C(\COC(C)=O)CC/C=C(\C=O)CC(OC(=O)CC(C)C)C12` (configuration not stated)?
A: Potency [1]: 7.96 µM (active); Potency [2]: 2.82 µM (active)

Q: For `Fc1ccc2[nH]ccc2c1-c1nc(N2CCOCC2)c2sc(CN3CCN(CC4CC4)CC3)cc2n1`, which max response [1] is on record?
A: The max response was -20.6%.

Q: And the Potency [2]?
A: The Potency was 18.4 µM (active).

Q: For `CC(C)=CCCC1(C)/C=C/C(OC(=O)C=C(C)C)C(C)(O)/C=C/C(=O)/C(CO)=C\C1` (configuration not stated), which max response [1] is on record?
A: The max response was -29.1%.

Q: And the Potency [2]?
A: Its Potency is 2.52 µM (active).

Q: What does the source list for `CN(C)CCOC(C)(c1ccccc1)c1ccc(Cl)cc1` (configuration not stated)?
A: Potency [1]: 25.9 µM (active); Potency [2]: 20.6 µM (active)

Q: For `COc1cc2nc(C3CC3)nc(N3CCN(c4ccccc4OC)CC3)c2cc1OC`, which max response [1] is on record?
A: Its max response is -2.72%.

Q: What about the Potency [2] of the same molecule?
A: The Potency was 18.4 µM (active).

Q: And the max response [3]?
A: Its max response is -4.62%.

Q: How did the max response [1] turn out when `CC(C)=CCC/C(C)=C/COCC1OC(n2ccc(=O)[nH]c2=O)C(O)C1O` (configuration not stated) was run?
A: The max response was -3.59%.
